IL-1B inflam inh – qHTS for Inhibitors of Inflammasome Signaling: IL-1-beta AlphaLISA Primary Screen; THP-1 LPS/ATP IL-1B secretion, AlphaLISA, 16 h; stronger effect = lower value; activity change, % at 57.5 µM; 360,000 compounds, 4.7% hits; in the data active = activity change below about -50%; inconclusive = mostly about -30% to -49%
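THP-1 cells pretreated 1 hr with compounds (up to 57.5 uM final), then stimulated with LPS (250 ng/mL final) plus ATP (1.25 mM final); secreted IL-1B measured by AlphaLISA after 16 hr, decreased signal indicating inhibition.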
HT1080 IDH1KD tx – qHTS for induction of synthetic lethality in tumor cells producing 2HG: qHTS for the HT-1080-IDH1KD cell line. HT-1080 IDH1 knockdown viability, ATP luminescence, 48 h. Potency, µM (doses to about 46.1 µM), actives largely listed as cytotoxic. 360,000 compounds, 2% hits. AID 686971, 2013
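Assay cells: HT-1080 with IDH1 knockdown, 750 per well, RPMI/5% FBS. Exposure: 48 h at 37 °C following 2 h pre-incubation. Read: CellTiter-Glo luminescence; fitted concentration-response, curve class assigned.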
TDP1 cell noCPT – qHTS for Inhibitors of human tyrosyl-DNA phosphodiesterase 1 (TDP1): qHTS in cells in absence of CPT; DT40 Tdp1-/- hTDP1 cells, no CPT, ATP luminescence, 48 h; Potency, µM (top dose mostly 46.2 µM), actives largely listed as inhibitors; 420,000 compounds, 15% hits; note: nearly all actives have a fitted effect of over 55% in size
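Cells were dispensed at 400 per well, compounds added by pin tool, plates incubated ≥48 hr at 37 °C, then CellTiter-Glo added for 30 min at room temperature before luminescence reading. Line: DT40 Tdp1-/- complemented with hTDP1; camptothecin omitted.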
HT1080-NT tox – qHTS for induction of synthetic lethality in tumor cells producing 2HG: qHTS for the HT-1080-NT fibrosarcoma cell line. HT-1080-NT fibrosarcoma viability, CellTiter-Glo ATP luminescence, 48 h. Potency, µM (top dose mostly 46.1 µM), actives largely listed as cytotoxic. 360,000 compounds, 1.6% hits;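 note: NT is the 2HG producing partner of a matched IDH1 knockdown line; nearly all actives have a fitted effect of over 55% in size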
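Viability of the 2HG-overproducing fibrosarcoma line after 48 hours of compound exposure at 37 degrees C was determined by luminescence with CellTiter-Glo, and concentration-effect curves were then fitted and categorized.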
TDP1 cell CPT – qHTS for Inhibitors of human tyrosyl-DNA phosphodiesterase 1 (TDP1): qHTS in cells in presence of CPT; chicken DT40 Tdp1-/-;hTDP1 cells + 20 nM CPT, ATP luminescence, 48 h; Potency, µM (titrated, usually from 46.2 µM), hits mostly inhibitors; 420,000 compounds, 12% hits; AID 686979, 2013; note: nearly all actives have a fitted effect of over 55% in size
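Chicken DT40 Tdp1-/- cells stably complemented with human TDP1 were seeded at 400 cells/well in medium containing 20 nM camptothecin, exposed to pin-transferred compounds, and grown at 37 °C for at least 48 hr. Viability was read as ATP luminescence.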
Each line names hits and unclear results; the compound was inactive in the other large screens. A selection: hits, their analogues and other compounds. The true share with any hit is near 19%. Unless noted, calls come from the whole dose curve; as a rule, active = well fitted curve in the direction sought with a large enough effect; inconclusive = small, poorly fitted or top-dose-only effect, or another doubt; inactive = no such curve, though single readings can be large; an effect the other way counts as inactive or inconclusive.

O=[N+]([O-])c1ccc(N2CCN(S(=O)(=O)c3ccc4ccccc4c3)CC2)cc1NCC1CCCO1 (stereo unspecified)	none
Cc1onc(-c2ccccc2Cl)c1C(=O)Nc1nnc(-c2ccc(Br)cc2)s1	TDP1 cell noCPT inconclusive, TDP1 cell CPT 16µM
COC(=O)C1CCCN1C(=O)C12CC3CC(CC(C3)C1)C2 (stereo unspecified)	none
Cc1cccc(N(Cc2cc(=O)[nH]c3ccccc23)C(=O)CCl)c1	IL-1B inflam inh -107, HT1080 IDH1KD tx inconclusive, TDP1 cell noCPT 5.2µM, HT1080-NT tox 21µM, TDP1 cell CPT 4.1µM
COc1cc(OC)cc(C2=Cc3ccccc3C(CC(=O)c3ccco3)N2c2ccc(-c3cccnc3)cc2)c1 (stereo unspecified)	TDP1 cell noCPT 18.4µM, TDP1 cell CPT inconclusive
COc1ccc(OC)c2sc(N3CCc4ccccc4C3)nc12	none
COC(=O)c1sc(NC(=O)COc2ccccc2)nc1C	none
CCCOc1ccc(N2C(=O)CC(SC(=NC)Nc3ccc(F)cc3)C2=O)cc1 (stereo unspecified)	TDP1 cell noCPT inconclusive
O=C(Nc1cccc(C(=O)N2CCCCC2)c1)c1ccc(Cl)cc1	TDP1 cell noCPT 21µM, TDP1 cell CPT inconclusive
COc1nc(N2CCOCC2)nc(-n2cccc2)n1	TDP1 cell noCPT inconclusive, TDP1 cell CPT inconclusive
Cc1ccc(S(=O)(=O)/N=C2/C=C(Sc3ncn[nH]3)C(=O)c3ccccc32)cc1	IL-1B inflam inh -105, HT1080 IDH1KD tx 3.7µM, TDP1 cell noCPT 0.37µM, HT1080-NT tox 18µM, TDP1 cell CPT 0.33µM
CC(NC(=O)Cn1cc([N+](=O)[O-])cn1)c1ccc(C(C)(C)C)cc1 (stereo unspecified)	TDP1 cell noCPT inconclusive, TDP1 cell CPT inconclusive
CCOC(=O)c1oc2ccccc2c1NC(=O)c1cccc(OC)c1	TDP1 cell noCPT 18µM, TDP1 cell CPT 13µM
CCOC(=O)C1CCN(c2ncnc3cc(OC)c(OC)cc23)CC1	TDP1 cell noCPT 21µM, TDP1 cell CPT inconclusive
COC(=O)C1=C(C)N(Cc2ccccc2)C(=O)N[C@H]1c1cccc(C(F)(F)F)c1	TDP1 cell noCPT inconclusive, TDP1 cell CPT inconclusive
Cc1ccc(CNC(=O)CN2C(=O)NC(C)(c3ccc(Cl)cc3)C2=O)cc1 (stereo unspecified)	IL-1B inflam inh -52
Cc1ccc(SCc2nc(-c3ccc(C(=O)NCC(C)c4ccccc4)cc3)oc2C)cc1 (stereo unspecified)	TDP1 cell noCPT 6.51µM, TDP1 cell CPT 8.2µM (no result: IL-1B inflam inh, HT1080 IDH1KD tx, HT1080-NT tox)
CCOCCCNC(=O)/C(C#N)=C/c1ccc(Cl)c([N+](=O)[O-])c1	HT1080 IDH1KD tx 33µM, TDP1 cell noCPT 7.3µM, HT1080-NT tox 23µM, TDP1 cell CPT 2.6µM
CCOC(=O)c1cc(CC)sc1NC(=O)c1ccc(N2C(=O)CCC2=O)cc1	none
CNCC[C@@H](Oc1ccccc1C)c1ccccc1	IL-1B inflam inh inconclusive, HT1080 IDH1KD tx inconclusive, TDP1 cell noCPT 23.7µM, HT1080-NT tox inconclusive, TDP1 cell CPT inconclusive
Cn1nnnc1SCC(=O)N1N=C(c2ccc(Cl)cc2)CC1c1ccco1 (stereo unspecified)	TDP1 cell noCPT 16µM, TDP1 cell CPT 21µM
Cc1cc(C)cc(C(=O)NC(CC(N)=O)c2ccc(NC3CCCC3)c([N+](=O)[O-])c2)c1 (stereo unspecified)	none
O=c1c2ccccc2nc(-c2ccc(Br)cc2)n1Cc1ccccc1	TDP1 cell noCPT 23µM, TDP1 cell CPT 8.2µM
COc1ccc(S(=O)(=O)NCC(c2ccc(F)cc2)N2CCN(C)CC2)cc1 (stereo unspecified)	none
O=C(CN1C(=O)C(=O)N(CCC2=CCCCC2)C1=O)c1c[nH]c2ccccc12	IL-1B inflam inh -58.8, TDP1 cell noCPT inconclusive
COc1ccc(NC(=O)c2cn(CC(C)C)c(=O)c3cc(OC)c(OC)cc23)cc1Cl	TDP1 cell noCPT 21µM, TDP1 cell CPT 21µM (no result: IL-1B inflam inh, HT1080 IDH1KD tx, HT1080-NT tox)
CCOc1ccccc1NC(=O)c1nc(S(=O)(=O)Cc2cccc(C)c2)ncc1Cl	TDP1 cell noCPT 0.65µM, TDP1 cell CPT 1.2µM

Bioassay records (PubChem)
